# Compound activity deposited in PubChem BioAssay by National Center for Advancing Translational Sciences (NCATS).
# VACV Venus inh – vaccinia inhibition (Venus reporter); Vaccinia virus Venus reporter expression, fluorescence; Potency, µM (highest dose often 36.5 µM), without a hit: top-dose activity change, negative = inhibition, usual class: inhibitors; hit rate 0.46% among 330,000; AID 720580; calls by dose curve; tested in A549 cells; note: nearly all actives have a fitted effect of over 30% in size
# Marburg entry inh – Marburg virus entry inhibition | Potency, µM (top dose mostly 37.8 µM), inactives show at the top dose activity change, negative = inhibition, most hits filed as inhibitors | hit rate 1.8% among 300,000 | AID 540276 | Marburg virus pseudotyped entry inhibition, cell reporter; calls by dose curve; tested in HEK293 cells
# FMDV antiviral – antivirals against foot and mouth disease virus; FMDV antiviral cell-based qHTS; Potency, µM (highest dose often 57.9 µM), for inactives: at the highest dose activity change, negative = inhibition, actives largely listed as inhibitors; hit rate 1.2% among 410,000; AID 1159524; calls by dose curve; tested in HEK293T cells; note: read-out not given here; nearly all actives have a fitted effect of over 45% in size
# VACV mCherry inh – vaccinia inhibition (mCherry reporter) | Potency, µM (top dose mostly 36.5 µM), inactives show at the top dose activity change, negative = inhibition, hits mostly inhibitors | hit rate 0.63% among 310,000 | Vaccinia virus mCherry reporter infection, fluorescence; calls by dose curve; tested in A549 cells; note: nearly all actives have a fitted effect of over 35% in size
# HCV inhibitor – HCV inhibition; Potency, µM (series often up to 41.8 µM), inactives show top-dose activity change, negative = inhibition, hits mostly inhibitors; AID 651820; Huh7.5.1 HCVcc-Cre infection, luciferase reporter, 44 h; hit rate 3.4% among 340,000; active = well fitted inhibition curve with a large enough effect; inconclusive = small, poorly fitted or top-dose-only effect, or another doubt; inactive = no such curve, though single readings can be large or run the other way
#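 Infectious HCVcc-Cre (~0.5 moi) was added to cells just after compound, with cells seeded 4 h earlier at 1,000 per well. Luciferase activity after 44 h culture reported infection; substrate was incubated 15 min at room temperature before reading.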
# LASV entry inh – Lassa virus entry inhibition; hit rate 1.2% among 300,000; AID 540256; Lassa virus pseudotype entry inhibition, cell reporter; Potency, µM (doses to about 37.9 µM), inactives show at the top dose activity change, negative = inhibition, hits mostly inhibitors; calls by dose curve; tested in HEK293 cells; note: nearly all actives have a fitted effect of over 50% in size
# Starred values were filed as active, the others as inactive; i = inactive; ? = inconclusive; . = not tested or not shown; [ ] = another dose, or the depositor's remark. The list is not random: actives were taken first. Their share in the collection is about 5.3%. % is set by controls: 0 for no effect and ±100 for the full control effect; potency is the fitted concentration of half-maximal effect.
SMILES,VACV Venus inh,Marburg entry inh,FMDV antiviral,VACV mCherry inh,HCV inhibitor,LASV entry inh
CCn1c(-c2ccccc2F)nc2cc(C(=O)N3CCCC(CO)C3)cc(NC(C)=O)c21 (configuration not stated),4%,.,5%,-7%,.,.
COc1cc2c(cc1NC(=O)CSc1nc3cc(Cl)ccc3s1)oc1ccccc12,-3%,?,-18%,-9%,-3%,13%
Cc1ccc(S(=O)(=O)N2CCCCC2CCNC(=O)C(=O)NCC2CCCO2)cc1 (configuration not stated),-16%,-3%,-19%,i,-16%,8%
Cc1nn2c(=O)cc(COC(=O)c3ccc(NC(=O)COc4ccc(C)c(C)c4)cc3)nc2s1,-23%,.,11µM*,-14%,.,10%[46.1 µM]
COc1ccc2c(-c3ccccc3)cc(N3CCOCC3)nc2c1,-24%,?,?,.,13µM*,?
CC(C)(C)C1CCc2nc(NC(=O)Cc3ccc(Cl)cc3)sc2C1 (configuration not stated),1%[7.34 µM],?,-12%,-9%[7.34 µM],.,21%[46.1 µM]
Clc1ccc(-c2noc3ncnc(NCCc4ccccc4)c23)cc1,2%,.,-9%,-1%,.,4µM*
COc1cc(/C=C2/CC/C(=C/c3ccc(O)c(OC)c3)C2=O)ccc1O,170%,.,-4%,-15%,13µM*,.
CSc1cccc(NC(=O)/C=C/c2ccc(Cl)cc2)c1,.,2%,-20%,.,13µM*,-1%
COc1ccc(OC)c(CN2CCC3(CCC(CNC(=O)c4ccco4)O3)CC2)c1 (configuration not stated),-1%,.,-8%,-13%,.,.
COc1ccc(-n2nnnc2/C=C\Nc2ccccc2C(=O)c2ccccc2)cc1,.,-15%,2%,.,7.9µM*,?
COc1cccc(-c2nnc(NC(=O)c3ccc(S(=O)(=O)N4CCOCC4)cc3)o2)c1,0%,?,-21%,-9%,13µM*,?
O=[N+]([O-])c1cccc(-c2nc(-c3cccs3)c(-c3cccs3)[nH]2)c1,?,?,?,-26%,13µM*,-15%
Cc1ccc(NC(=O)ON=C2CCCC2)cc1,-15%,10µM*,-5%,-6%,3%,1.4µM*
CCOC(=O)C1C(C(=O)Nc2cccc(C(F)(F)F)c2)C1C(=O)NC(C)C (configuration not stated),-4%,7%[46.1 µM],32µM*,i,6%,?
Fc1ccc(-c2nc(-c3cccs3)[nH]c2-c2ccc(F)cc2)cc1,?,?,28µM*,?,?,?
CS(=O)(=O)Nc1ccccc1C(=O)Nc1cc(Cl)cc(Cl)c1,11µM*,?,?,7.9µM*,?,?
CC1CCN(c2nc3ccc(C(=O)N4CCN(Cc5ccc6c(c5)OCO6)CC4)cc3s2)CC1,?,3%,-14%,?,3.2µM*,.
CCC(C)Sc1oc(-c2ccco2)nc1S(=O)(=O)c1ccc(C)cc1 (configuration not stated),-13%,10µM*,26%,-14%,.,-10%[46.1 µM]
COc1cccc(/C=C/c2ccc3ccccc3[n+]2C)c1OC,-12%,.,.,-29%,.,.
Cc1ccc(Cl)cc1NS(=O)(=O)c1ccc(N2CCCCS2(=O)=O)cc1,-20%,.,11µM*,-20%,.,7%[46.1 µM]
CN1CCC(NC(=O)Nc2cccc(C(F)(F)F)c2)CC1,-18%,.,1%,-25%,-3%,.
COc1ccccc1C(=O)N(Cc1cc2cccc(C)c2nc1N1CCC(O)CC1)C1CC1,5%,.,-7%,-14%,.,.
CCOC(=O)c1sc2nc(CC(=O)OC)nc(NCc3ccc(Cl)cc3)c2c1C,.,-9%,-29%,.,5.6µM*,-5%
O=C(c1ccc(Cl)cc1)N1CCc2c([nH]c3ccccc23)C1C(F)(F)F (configuration not stated),-27%,11µM*,-29%,i,?,?
SMILES,VACV Venus inh,Marburg entry inh,FMDV antiviral,VACV mCherry inh,HCV inhibitor,LASV entry inh
CSc1ccc(CN2CCC(C(=O)NCc3ccc(C)cc3)CC2)cc1,.,16µM*,-20%,.,?,?
O=C(CN1CCN(S(=O)(=O)c2cc(C(F)(F)F)ccc2Cl)CC1)N1CCc2ccccc2C1,.,.,?,.,11µM*,.
O=C(/C=C/c1ccccc1)c1ccc2c(c1)OCO2,.,.,0%,.,5%,.
CC(C)N(C(=O)[C@H]1CC(CC(=O)NCc2cccc(C(F)(F)F)c2)C(=O)N2CCc3c([nH]c4ccccc34)[C@]12C)C(C)C (some centres not stated),?,.,?,-27%,10µM*,.
Nc1cc(=O)[nH]c(SCC(=O)N2CCC(Cc3ccccc3)CC2)n1,.,.,-21%,.,14µM*,.
CC(C)CCNC(=S)Nc1ccc(Br)cc1,?,?,-16%,-13%,-12%,?
CNCCCC1Sc2ccccc2Oc2ccccc21 (configuration not stated),-30%,?,?,?,?,?
C=CCNc1nc(-c2cccc(OC)c2O)nc2ccccc12,.,-29%,-8%,.,16µM*,7%
O=C(CN1C(=O)C2(SCC(=O)N2c2cccc(Cl)c2)c2ccccc21)NCc1ccccc1 (configuration not stated),-14%,.,-13%,-22%,.,-11%[46.1 µM]
CN(C)c1ccc(/C=C/c2ccnc3ccccc23)cc1C=O,-10%,.,.,-24%,.,.
CCOC(=O)C1CCCN(C(=O)COc2ccc(C(=O)c3ccc(F)cc3)cc2)C1 (configuration not stated),.,.,?,.,13µM*,.
COc1ccc(S(=O)(=O)N2CCC3(CC2)OCCN3S(=O)(=O)c2c(C)cc(C)cc2C)cc1,-14%,?,9%,-3%,?,?
Cc1cccc(N2CCN(c3ncnc4onc(-c5ccc(F)cc5)c34)CC2C)c1 (configuration not stated),1%,.,?,-6%,.,-10%[46.1 µM]
Cc1ccc(-c2nnc(NCc3ccccc3)c3ccccc23)cc1,-3%,17%,?,-11%,11µM*,-10%
Cc1c(O)ccc2c1OC(C)(C)CC2,-11%,.,.,-21%,.,.
Cc1cnc2nc(-c3ccccc3)ccc2c1,-11%,.,15%,i,.,.
